Source: PubChem BioAssay AID492953 (The Scripps Research Institute Molecular Screening Center, 2010)
The campaign covered roughly 340,000 compounds. About 4,200 (1.2%) were called active. The full list was thinned out, with actives kept by preference. A number with no mark means an inactive call.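 Rule for the calls: active = inhibition above the mean of all tested compounds plus 3 SD (cut at about 24% in these data); inactive = the rest.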

biological target: Platelet-activating factor acetylhydrolase IB subunit alpha2 (Homo sapiens) (UniProt P68402); experiment: PAFAH1B2 enzyme inhibitors, primary screen, biochemical, fluorescence polarization, human (AID 492953); conditions: recombinant PAFAH1B2, FP-rhodamine activity probe, at 3.39 µM, hits give high values;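 note: 0% = enzyme with DMSO and 100% = wells lacking PAFAH1B2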
Sequence (P68402 whole entry, looked up): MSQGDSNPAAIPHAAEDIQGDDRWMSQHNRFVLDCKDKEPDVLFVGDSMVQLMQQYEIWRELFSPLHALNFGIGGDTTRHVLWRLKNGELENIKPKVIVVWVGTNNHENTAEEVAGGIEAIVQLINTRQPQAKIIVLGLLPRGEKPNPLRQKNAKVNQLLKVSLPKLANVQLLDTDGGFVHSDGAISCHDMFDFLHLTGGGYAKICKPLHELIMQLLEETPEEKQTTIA

Point of comparison: `O=c1[nH]c2ccccc2s1`, inhibition 4.32%. Against it:
- CC1CN(C(=O)c2cc(COc3c(F)cccc3F)on2)CCN1C (stereo not drawn) — lower, 0.48%
- O=C(CCS(=O)(=O)c1ccccc1)NC1CCCC1 — higher, 5.22%
- CC(=O)CC(CC(=O)NC1CCCCC1)c1ccccc1 (stereo not drawn) — higher, 5.22%
- CC(C)Cn1cnc2c(SCc3ccc(Cl)cc3)nc(N)nc21 — higher, 7.46%
- Cc1ccc(C(=O)COC(=O)CCN2C(=O)C3C4CC(C(Br)C4Br)C3C2=O)cc1 (stereo not drawn) — lower, -1.23%
- COc1cccc(N2CCN(CC(=O)Nc3ccnn3C3CCCC3)CC2)c1 — lower, 1.78%
- CC1(C(=O)OCC(=O)Nc2ncc(Cl)cc2Cl)CC1(Cl)Cl (stereo not drawn) — lower, 2.15%
- O=C(COC(=O)Cn1[nH]c(=O)c2ccccc2c1=O)Nc1ncc(Cl)cc1Cl — lower, 2.27%
- CCN(CC(=O)Nc1c(F)cccc1F)C(=O)c1ccc(-c2ccccc2)cc1 — lower, 3.05%
- COc1ccc(-c2cn(-c3ccc(C)cc3)c(=O)n2CC(=O)Nc2ccc(OC)c(OC)c2)cc1 — lower, 2.69%
- CC1CCC(NC(=O)CNC(=O)c2ccc3ccccc3c2)CC1 (stereo not drawn) — higher, 7.58%
- CCCc1cc(=O)[nH]c(SCc2cc(=O)oc3c(C)c(C)ccc23)n1 — lower, -0.37%
- CCCc1cc(=O)n2[nH]c(SCc3ccccc3)nc2n1 — higher, 13.6%
- Cn1cc(C2OC(=O)c3ccccc32)c2ccccc21 (stereo not drawn) — lower, 0.55%
- Cc1cccc(NS(=O)(=O)c2ccc(C)c(C(=O)NCC(c3ccccc3)N(C)C)c2)c1 (stereo not drawn) — higher, 6.63%
- Cc1ccc(S(=O)(=O)NCCCn2ccnc2)cc1C(=O)NC(C)C — lower, 2.08%
- COc1cc(Cl)c(C)cc1NC(=O)COC(=O)c1cc(SC)ccc1Cl — lower, -3.93%
- CSCc1cc(N2CCOCC2)nc(SCc2ccc(Cl)cc2Cl)n1 — higher, 10.7%
- COc1ccc(/C(N)=N/OC(=O)CCCc2ccccc2)cc1 — higher, 6.71%
- N/C(=N\OC(=O)CCc1ccccc1)c1cccnc1 — lower, 1.52%
- C=C(C)c1cccc(C(C)(C)NC(=O)NC2CCCC2)c1 — higher, 4.81%
- COCCSc1nnc(NC(=O)c2cc(OC)c(OC)cc2[N+](=O)[O-])s1 — higher, 4.45%
- COC(=O)[C@@]1(C)[C@H]2C(=O)N(Cc3ccccc3)C(=O)[C@H]2[C@H]2CN=C(SCC3CC3)N21 — lower, 2.74%
- CC(OC(=O)/C=C/c1ccccc1)C(=O)NC1CCCCC1C (stereo not drawn) — lower, 1.18%
- O=C(CN1CCSCC1)N/N=C/c1ccc(F)cc1 — lower, -6.64%
- CCOc1cc(/C=N/NC(=O)CN2CCCCC2)ccc1O — lower, 1.96%
- Cc1ccc(S(=O)(=O)NC(=O)N2CCCN(Cc3ccc(F)cc3)CC2)cc1 — higher, 9.06%
- Cn1c(Cn2nnc3ccccc32)nnc1SCC(=O)c1ccccc1F — higher, 4.6%
- CCOC(=O)c1cccc(NC(=O)CCn2nnc3ccccc32)c1 — lower, 1.37%
- COC(=O)C1=C(N)Oc2cc(C)[nH]c(=O)c2C1c1ccc(Cl)cc1 (stereo not drawn) — lower, -2.03%
- C=CCNC(=O)CCCC(=O)NCC=C — lower, 2.09%
- Cc1ccc(NS(=O)(=O)c2cc3c(cc2C)NC(=O)CO3)cc1 — higher, 6.94%
- Cc1ccc(NS(=O)(=O)c2ccc3c(c2)NC(=O)CO3)cc1 — higher, 19.2%
- Nc1ccc2c(c1)C(=Cc1cccnc1)c1ccccc1-2 — higher, 6.17%
- COc1cc2c(cc1OC)C1C(=O)c3cc(OS(C)(=O)=O)c(OC)cc3C1N(C)C2=O (stereo not drawn) — lower, 0.81%
- CC(=O)N1CCC(C(=O)OCc2ccc(Cl)cc2)(c2ccccc2)CC1 — higher, 7.86%
- CCCNC(=O)NC(=O)COC(=O)CC(NC(N)=O)c1ccc(Cl)cc1 (stereo not drawn) — lower, 2.08%
- COc1ccc(-c2c(C)cc3oc(=O)cc(-c4ccccc4)c3c2C)cc1C=O — lower, -1.53%
- O=C(NC1CCC(O)CC1)c1ccc(S(=O)(=O)NCc2ccco2)cc1 (stereo not drawn) — higher, 4.89%
- Cc1ccc(S(=O)(=O)N2CCC(C(=O)N[C@@H](C)C(=O)NCc3ccco3)CC2)cc1 — higher, 4.6%
- O=C(CSc1ccc([N+](=O)[O-])cn1)Nc1ccc(N2CCOCC2)c(Cl)c1 — lower, -0.87%
- O=C(/C=C/c1ccccc1[N+](=O)[O-])OCC(=O)N1CCCC1 — lower, 0.91%
- COC(=O)[C@@H]1C[C@H]2CC[C@H](O)C[C@H]2N1Cc1ccc(N2CCN(C)CC2)cc1 — lower, -3.13%
- O=C1N[C@@H](c2ccccc2)COC(=O)[C@H](Cc2ccc(F)cc2)C/C=C\C[C@@H]1CC(=O)N(CCO)Cc1ccccc1 — higher, 4.49%
- O=C1CCC/C=C/C[C@@H](CC(=O)N(CCO)Cc2ccccc2)C(=O)NC[C@H](c2ccccc2)O1 — lower, -0.45%
- COC(=O)c1cc(S(=O)(=O)N2CCC(C(N)=O)CC2)oc1C — lower, -0.09%
- O=C(Nc1ccccc1)N1CCC(C(=O)N2CCN(Cc3ccccc3)CC2)CC1 — lower, 0.85%
- COc1ccc(C2c3c(C)nn(-c4ccccc4)c3NC(=O)N2c2ccccc2)cc1 (stereo not drawn) — lower, 0.39%
- COCc1[nH]nc2c1C(C1C=CCCC1)C(C#N)=C(N)O2 (stereo not drawn) — higher, 4.96%
- CCCc1[nH]nc2c1C(c1ccc(Br)s1)C(C#N)=C(N)O2 (stereo not drawn) — higher, 19.3%
- CC(C)(C)c1cc(CN2CCN(CCC#N)CC2)cc(C(C)(C)C)c1O — lower, 1.53%
- CCOC(=O)C1CCN(C(=O)Nc2ccc(Cl)cc2)CC1 — lower, 2.4%
- CCOC(=O)c1ccccc1N1C(=O)C2Sc3[nH]c(=O)sc3C(/C=C/c3ccccc3)C2C1=O (stereo not drawn) — lower, 1.84%
- CCCCNC(=O)N1CCN(S(C)(=O)=O)CC1 — lower, 3.98%
- Nc1cc(N)nc(SCc2ccc(Cl)cc2)n1 — higher, 24.1%
- O=C(C1CC1)N1CCN=C1SCc1ccc(Cl)cc1 — higher, 10.5%
- COCC1CCN(C(=O)C2CCC(=O)N(Cc3cccc(C(F)(F)F)c3)C2)CC1 (stereo not drawn) — lower, -0.17%
- CCN(CC)CCn1c2ccc(Cl)cc2c2nc(C)sc21 — lower, -5.01%
- CN(C(=O)c1ccc(NC(=O)Cc2cccc(NC(=O)C3CCN(C(=O)c4ccccc4)CC3)c2)cc1)C1CC1 — the same, 4.32%
- O=[N+]([O-])c1ccc(NS(=O)(=O)c2ccccc2)c(Cl)c1 — lower, 1.95%
- CN(C)CCNC(=O)c1ccc(Cl)c2cc3ccccc3nc12 — lower, -1.08%
- CC(=O)COc1ccc2c(-c3ccccc3)cc(=O)oc2c1 — lower, -1.64%
- O=C(CNC(=O)c1ccc(-c2ccccc2)cc1)OCc1ccc(Cl)cc1 — lower, 1.38%
- O=C(NCCc1ccccn1)c1nc(Cn2cc([N+](=O)[O-])cn2)no1 — lower, -4.12%
- C=CC(=O)Nc1ccc(Nc2ccnc(Nc3ccc(N4CCN(C)CC4)cc3)n2)cc1 — lower, 1.32%
- O=C(COc1ccccc1Cl)Nc1ccccc1C(=O)NC1CC1 — lower, 0.96%
- COc1ccc(S(=O)(=O)N2CCOC2CNC(=O)C(=O)NCc2ccncc2)cc1C (stereo not drawn) — lower, 1.87%
- Nc1cccnc1Sc1ccccc1 — lower, 4.02%
- CC(Oc1ccc(Cl)cc1)C(=O)Nc1ncccn1 (stereo not drawn) — higher, 5.55%
- CCN(Cc1ccccc1)S(=O)(=O)c1cc2c3c(c1)CCN3C(=O)CC2 — higher, 8.31%
- C=CCOc1ccc(/C=N/n2cncn2)cc1OC — higher, 6.27%
- CCOC(=O)c1c(NC(=O)CSc2cn(CC)c3ccccc23)sc2c1CCC2 — lower, -2.98%
- CCOC(=O)c1c(NC(=O)CSc2nnc(CN3CCOCC3)n2C)sc2c1CCCC2 — lower, -1.06%

With `O=C(CNC1CCCCC1)NCC1(c2ccccc2)CCCC1` the inhibition was 26.9% (active).
`CC(Oc1ccc(Cl)cc1)C(=O)OCC(=O)Nc1ncc(Cl)cc1Cl` (stereo not drawn) was tested, and the inhibition was 30.6% (active).
With `CCCc1cc(=O)[nH]c(SCc2ccc(C#N)cc2)n1` the inhibition was 25.2% (active).
`Cc1ccc(S(=O)(=O)NCCC(c2ccccc2)c2ccccc2)cc1C(=O)O` was tested, and the inhibition was 29% (active).
`N/C(=N\OC(=O)CCc1ccccc1)c1ccc(Cl)cc1` was tested, and the inhibition was 63.8% (active).
With `Cc1ccc(COc2ccc(/C=N/NC(=O)CN3CCCCC3)cc2)cc1` the inhibition was 25.1% (active).
In the case of `C/C(Cn1nnc2ccccc21)=N\OC(=O)c1cc(F)c(F)cc1Cl`, the inhibition is reported as 25.1% (active).
In the case of `O=C1COc2ccc(S(=O)(=O)Nc3ccc(OC(F)(F)F)cc3)cc2N1`, the inhibition is reported as 41.6% (active).
`COCCNC(=O)NC(=O)COC(=O)C1(c2ccc(Cl)cc2)CC1` was tested, and the inhibition was 26.9% (active).
For `CC1CCN(S(=O)(=O)c2ccc(S(=O)(=O)NCc3ccco3)cc2)CC1`, the inhibition was 29.6% (active).
In the case of `O=C1NC[C@@H](c2ccccc2)OC(=O)[C@H](Cc2ccc(F)cc2)CC/C=C/C[C@H]1CC(=O)N(CCO)Cc1ccccc1`, the inhibition is reported as 53.8% (active).
With `CCCc1[nH]nc2c1C(C1CC=CCC1)C(C#N)=C(N)O2` (stereo not drawn) the inhibition was 27.5% (active).
`CCOC(=O)C1Sc2[nH]c(=O)sc2C(c2ccc(Cl)cc2)C1C(=O)OCC` (stereo not drawn) was tested, and the inhibition was 27% (active).
For `Clc1ccc(CSc2nnc([C@@H]3CCCN3)o2)cc1`, the inhibition was 24.3% (active).
`CCN(CC)CCCC(C)n1c2nc(=O)[nH]c(=O)c-2nc2cc(Cl)ccc21` (stereo not drawn) was tested, and the inhibition was 26% (active).
`O=C(CNC(=O)OCc1ccccc1)Oc1cc2oc(=O)cc(-c3ccccc3)c2cc1Cl` was tested, and the inhibition was 45.7% (active).
For `Nc1ccc2nc3c(=O)[nH]c(=S)[nH]c3nc2c1`, the inhibition was 33.8% (active).
`CC(Oc1ccc(Cl)cc1)c1ccnn1S(C)(=O)=O` (stereo not drawn) was tested, and the inhibition was 29.6% (active).
In the case of `CCOC(=O)c1c(NC(=O)CSc2nnc(C)c(=O)[nH]2)sc2c1CCC2`, the inhibition is reported as 66.8% (active).
